Shown is part of a subset that was picked to be rich in hits.
NOMO-1 viab – NOMO-1 AML cell viability reduction, primary screen, STK33 inhibitor project, CellTiter-Glo luminescence | inhibition, % (test concentration not listed) | NOMO-1 AML viability, 72 h | AID 2330, 2010 | 37,000 tested, 7.5% active; in the data active means inhibition above about 80%; inconclusive means no clear call, values can overlap the other calls
STK33 kin inh – STK33 kinase inhibitors, primary screen, biochemical, luminescence, ADP-Glo, MBP substrate; AID 2322, 2010; inhibition, % at 12.5 µM; 27,000 tested, 0.44% active; in the data active means inhibition above about 20%; inconclusive means no clear call, values can overlap the other calls
PD-1 reverse act – activators reversing PD-1 mediated T-cell inhibition, primary screen, luminescence, primary human CD4 T cells, PD-L1 beads | CellTiter-Glo 96 h | activation, % (test concentration not listed) | 29,000 tested, under 10 active | AID 2316, 2010; call rule not given here;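 further: 0% = median vehicle wells and 100% = positive control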
Numbers without * were called inactive; ? = inconclusive; . = no result given.

SMILES	NOMO-1 viab	STK33 kin inh	PD-1 reverse act
Cc1ccc(N(C(C)C(=O)NC2CCCCC2)S(C)(=O)=O)cc1C (stereo not given)	-11.4	2.0	0.2
COc1ccc(CN(C)C[C@@H]2OCCCC[C@@H](C)Oc3ccc(NC(=O)Nc4ccc(C(F)(F)F)cc4)cc3C(=O)N([C@H](C)CO)C[C@@H]2C)cc1	113.2*	2.9	-5.0
CCC(=O)N1CCN(c2ccc(Cl)cc2NC(=O)COc2cc(C)cc(C)c2)CC1	45.1	-6.7	-7.2
COc1ccccc1C(NC(C)=O)c1c(O)ccc2ccccc12 (stereo not given)	4.9	3.1	-4.0
Cc1cccc(OCC(=O)Nc2ccccc2CO)c1C	1.7	-2.7	-1.6
C[C@@H]1CN([C@H](C)CO)C(=O)c2cc(NC(=O)Nc3cccc4ccccc34)ccc2O[C@@H]1CN(C)Cc1ccncc1	14.9	.	0.9
COc1ccc(C(=O)Nc2ccc(Cl)cc2)cc1S(=O)(=O)Nc1ccc(Cl)cc1	70.1	.	-0.6
C[C@H]1CN([C@@H](C)CO)C(=O)Cc2cc(NC(=O)Nc3ccc(C(F)(F)F)cc3)ccc2O[C@@H]1CN(C)CC1CC1	10.6	.	2.4
CSC1=N/C(=C\c2ccc(Cl)cc2)C(=O)N1CCc1c[nH]c2ccccc12	84.9*	.	-0.6
CCOC(=O)c1cnc2c(OC)cccc2c1N1CCC2(CC1)OCCO2	38.5	-2.2	0.9
O=C(NCc1ccccc1)c1nc2ncccn2n1	2.9	.	0.1
CC(C)NC(=O)N(C)C[C@@H]1Oc2c(NC(=O)Nc3ccc(C(F)(F)F)cc3)cccc2C(=O)N([C@@H](C)CO)C[C@@H]1C	66.8	.	-0.8
Cc1ccc(C(=O)COc2cccc(NC(=O)c3ccc(Br)cc3)c2)cc1C	41.4	-1.3	.
O=C(CN1C(=O)c2ccccc2S1(=O)=O)Nc1ccc(N2CCOCC2)cc1	1.3	-3.2	.
Cc1cc(I)ccc1NC(=O)CN(c1cc(Cl)c(Cl)cc1Cl)S(C)(=O)=O	29.9	2.5	1.5
C[C@H]1CN([C@@H](C)CO)C(=O)c2cc(NC(=O)Nc3cccc4ccccc34)ccc2O[C@@H]1CN(C)Cc1ccc(-c2ccccc2)cc1	101.7*	-2.2	-3.7
CCOc1ccc2nc(Nc3nc(C)cc(=O)[nH]3)nc(C)c2c1	17.6	-0.3	-3.7
C[C@H](CO)N1C[C@H](C)[C@H](CN(C)Cc2ccccc2)Oc2ccc(NC(=O)Nc3cccc4ccccc34)cc2C1=O	14.8	-1.9	-0.8
C[C@@H]1CN([C@@H](C)CO)C(=O)Cc2cc(NS(=O)(=O)c3ccc(F)cc3)ccc2O[C@@H]1CN(C)Cc1ccc(Cl)c(Cl)c1	95.8*	4.6	.
C[C@@H]1CN([C@@H](C)CO)C(=O)Cc2cc(NC(=O)Nc3ccc(C(F)(F)F)cc3)ccc2O[C@@H]1CN(C)Cc1ccc(Cl)c(Cl)c1	114.7*	0.0	-2.0
COc1ccc(NC(=O)Nc2ccc3c(c2)C(=O)N([C@@H](C)CO)C[C@@H](C)[C@H](CN(C)Cc2ccc(Oc4ccccc4)cc2)O3)cc1	-4.2	.	.
C[C@H]1CN([C@@H](C)CO)C(=O)Cc2cc(NC(=O)c3ccncc3)ccc2O[C@H]1CN(C)Cc1ccc(C(=O)Nc2ccccc2N)cc1	126.0*	.	-3.1
O=C(C1CC1(c1ccccc1)c1ccccc1)N1CCCCC1 (stereo not given)	22.4	.	-1.1
C[C@H]1CN([C@@H](C)CO)C(=O)c2cc(NC(=O)Nc3cccc4ccccc34)ccc2O[C@@H]1CN(C)Cc1ccncc1	6.8	-6.1	-2.4
C[C@H](CO)N1C[C@H](C)[C@H](CN(C)Cc2ccc(C(=O)Nc3ccccc3N)cc2)Oc2ccc(NS(=O)(=O)c3ccccc3)cc2C1=O	109.1*	.	-1.1
SMILES	NOMO-1 viab	STK33 kin inh	PD-1 reverse act
Cc1cc(C)c(OCC(=O)Nc2ccc3oc(-c4cncc(Br)c4)nc3c2)c(Cl)c1	-12.4	4.0	0.7
Cc1ccc(S(=O)(=O)c2c(C)nn(C(C)(C)C)c2OC(=O)c2ccccc2C(F)(F)F)cc1	61.3	-0.3	-2.8
O=C(Cn1c2ccccc2n2nc(-c3ccco3)nc12)c1ccccc1	21.3	15.2	-2.5
S=c1nc[nH]c2c1nnn2Cc1ccccc1Cl	-5.2	.	0.6
C[C@@H]1CN([C@H](C)CO)C(=O)c2cccc(NC(=O)CCCCCC(=O)Nc3ccccc3N)c2O[C@@H]1CN(C)Cc1ccc(-c2ccccc2)cc1	125.5*	.	-0.2
Cc1ccc(S(=O)(=O)N(C)C[C@H]2Oc3ccc(NC(=O)Nc4ccc(C(F)(F)F)cc4)cc3CC(=O)N([C@H](C)CO)C[C@H]2C)cc1	114.6*	3.2	-3.5
C[C@@H]1CN([C@H](C)CO)C(=O)Cc2cc(NC(=O)Cc3cn(C)c4ccccc34)ccc2O[C@@H]1CN(C)Cc1ccc(C(=O)Nc2ccccc2N)cc1	76.5	.	-1.7
C[C@@H]1CN([C@H](C)CO)C(=O)c2cccc(NC(=O)CCCCCC(=O)Nc3ccccc3N)c2O[C@@H]1CN(C)Cc1ccc(Cl)c(Cl)c1	134.2*	.	0.4
COc1ccc(-n2c(SCC(=O)Nc3ccccc3C)nc3ccccc3c2=O)cc1	12.0	-5.1	-0.8
